Screens from PubChem.
SNCA expr inhib = reduces expression of the alpha-synuclein gene; HEK-293 SNCA-luciferase knock-in, luminescence, 24 h; Potency, µM (titrated, usually from 57.2 µM), for inactives: at the highest dose activity change, negative = inhibition, usual class: inhibitors; 0.17% of 140,000 active; AID 1671194;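 also: potency is read from the fitted curve at half-maximal effect; plate controls were DMSO cells for no effect and cell-free wells for full effect; nearly all actives have a fitted effect of over 45% in size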
IP6K1 inh = blocks human inositol hexakisphosphate kinase 1; Q92551; IP6K1 kinase, ADP-Glo luminescence, 2 h; active compounds read low; activity change, % (series mostly up to about 58 µM); 0.81% of 140,000 active; in the data active = activity change below about -25%; also: % is scaled to controls: 0 for no effect and ±100 for the full control effect
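ADP-Glo luminescence measures ADP made by human IP6K1 during a 2 h RT reaction with ATP/IP6 (mix at 1.3 mM/130 uM); top library doses 57.5 and 19.1 uM final.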
KDM5B inh = inhibitors of human KDM5B histone demethylase; Q9UGL1; KDM5B demethylase, FDH-coupled NADH fluorescence (FDH is formaldehyde dehydrogenase); Potency, µM (series often up to 57.7 µM), most hits filed as inhibitors; 2.6% of 220,000 active; AID 1347165; also: potency is read from the fitted curve at half-maximal effect; 0% is about no effect; nearly all actives have a fitted effect of over 70% in size
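Here, H3K4me3 peptide (12.5 µM in substrate mix) is demethylated by KDM5BΔAP, 200 nM final, after 10 min compound exposure. Formaldehyde product is coupled through FDH (0.25 U/mL in mix) to NADH fluorescence; 30-min ΔRFU feeds dose-response curves.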
HEK293 viab = cell viability loss counter-screen | HEK-293-SNCA-luc viability, GF-AFC fluorescence, 24 h | 0.12% of 150,000 active | Potency, µM (series often up to 57.1 µM), for the others: top-dose activity change, negative = cytotoxicity, usual class: cytotoxic;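 also: potency is read from the fitted curve at half-maximal effect; 0% = DMSO-treated cells and -100% = medium-only wells without cells; nearly all actives have a fitted effect of over 30% in size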
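Cytotoxicity counterscreen: after 24 h compound treatment of genome-edited SNCA-luciferase HEK-293 cells, live-cell protease substrate GF-AFC read by fluorescence after 30 min; activity scaled between DMSO (0%) and medium-only (-100%), curves Hill-fitted.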
An asterisk follows results filed as active; i = inactive; ? = inconclusive; · = not tested or not shown; [ ] = dose if it differs, or a comment. Rows were chosen to be rich in hits. Some 2.8% of all compounds tested hit in one or more screens of this group. Unless noted, calls follow the shape of the dose curve; as a rule, active = well fitted curve in the direction sought with a large enough effect; inconclusive = small, poorly fitted or top-dose-only effect, or another doubt; inactive = no such curve, though single readings can be large; an effect the other way counts as inactive or inconclusive.

SMILES | SNCA expr inhib | IP6K1 inh | KDM5B inh | HEK293 viab
COc1ccc(CCNC(=O)c2cc(-c3ccccc3O)n[nH]2)cc1OC | · | · | i | ·
COc1ccc(-c2ccnc(N[C@H]3CO[C@H]4[C@@H]3OC[C@@H]4NC(=O)c3ccc4c(c3)OCO4)n2)cc1 | ? | -19 | i | ?
CC1(C)[C@@H]2CC[C@@]1(C)C(=O)C2 | 0%[25.6 µM] | 14 | · | 9%[23.9 µM]
O=C1NC(=NC2CCCCC2)C2(CCN(Cc3ccccc3)C2)N1c1cccnc1 (configuration not stated) | ? | 7 | i | -4%
COc1ccc(S(=O)(=O)N2CCn3cccc3C2c2ccccc2F)cc1C (configuration not stated) | · | · | i | ·
O=C(C1CCN(Cc2ccco2)CC1)N1CCCn2nc(CO)cc2C1 | 1% | 5 | i | 0%
O=C([C@@H]1C[C@H](Oc2ccccc2)CN1C(=O)c1ccco1)N1CCOCC1 | 11% | -3 | i | 7%
CC(=O)Nc1cc(C(=O)N2CCC(C)CC2)c2ccc(C)nc2c1 | ? | 12 | 22µM* | -9%
CC(=O)Nc1cc(C(=O)NCc2ccccc2C)c2ccc(C)nc2c1 | -12% | 27 | 25µM* | -13%
CNc1ncc(C(=O)N2CCCC3(CCC(=O)N(CCOC)C3)C2)cn1 (configuration not stated) | -13% | -8 | 28µM* | 8%
O=C(CCN1c2ccccc2Sc2ccccc21)N1CCCC(c2nc(C3CCOCC3)no2)C1 (configuration not stated) | -13% | 24 | 25µM* | -8%
Cc1cccc(-n2nc(-c3c(C)nc4scc(CC(=O)NC(C)C)n4c3=O)cc2C)c1 | -1% | 28 | ? | 6%
O=C(NCc1ccc2c(c1)OCO2)c1nc(-c2ccc(Cl)cc2)c2cnccn12 | 156% | 0 | 28µM* | 23%
O=C(CSc1ccccc1)N1CCCC2(C1)Nc1cccnc1NC2=NC1CCCC1 (configuration not stated) | 2% | 7 | 28µM* | -19%
Cc1nn(-c2ccc(C(C)(C)C)cc2)c(C)c1[C@@H]1C=C[C@@H](NC(=O)CCCC(=O)O)C1 | 42%[87.6 µM] | 26 | i | 1%[87.6 µM]
COCCN(Cc1nccs1)C(=O)c1cnc(-c2ccccn2)[nH]c1=O | ? | 21 | 11µM* | -16%
CCS(=O)(=O)c1ccc2oc([C@H]3CCN(C(C)C)C3)nc2c1 | 202%[87.6 µM] | -4 | 40µM* | 8%[87.6 µM]
CCN(Cc1ccc(C)o1)C(=O)c1ccc2nc(-c3ccc(F)cc3)cn2c1 | 21% | 6 | 28µM* | -2%
COc1ccc(-c2cc3c(ccn3C)c(C(=O)NCc3cccnc3)n2)cc1OC | 60%[87.6 µM] | 0 | 35µM* | -20%[87.6 µM]
CNC(=O)c1cc(Br)cn2ccnc12 | 2%[87.6 µM] | 3 | 35µM* | 10%[87.6 µM]
O=C(NCCC1CCN(C(=O)Nc2cccc(F)c2)CC1)C1CCC1 | 1% | -8 | i | 3%
CC(=O)Nc1ccc(CNC(=O)CN2CCN(C(C)=O)CC2)cc1 | -9% | 4 | i | -2%
CNC(=O)c1cc(-c2ccc(F)cc2OC)cc2c1OCCN2Cc1cccnc1 | 27%[87.6 µM] | -18 | 40µM* | -25%[87.6 µM]
COCCNC(=O)C1(C)CN(C)Cc2ccc(Nc3ccccc3)nc21 (configuration not stated) | -15%[87.6 µM] | 12 | i | -4%[87.6 µM]
CCCn1cnc2c1CN(S(=O)(=O)c1cccc(C(F)(F)F)c1)[C@H](C(=O)OC)C2 | -15%[87.6 µM] | 3 | 32µM* | -1%[87.6 µM]
Cc1c(-c2ccccc2F)[nH]c2ccc(CNC(=O)C3C=CCN3)cc12 (configuration not stated) | 40% | -17 | 28µM* | 5%
CCc1ccc(C2CC(C(=O)NCc3ccccc3)CN(C(=O)c3ccoc3)C2)cc1 (configuration not stated) | 7% | -15 | ? | 10%
Cc1ccc(NC(=O)c2nc3sccn3c2-c2ccc(F)cc2)cc1 | -21% | 13 | · | -1%
O=C(Nc1ccc(Cl)cc1)c1nc2c(o1)CCN(Cc1nccs1)CC2 | 10%[87.6 µM] | 10 | i | -8%[87.6 µM]
